In PubChem BioAssay (NCATS):
A number with no mark means an inactive call. Records with an inconclusive call do not appear. Active and inactive are the calls of the source. Unless noted, calls follow the shape of the dose curve; as a rule, active = well fitted curve in the direction sought with a large enough effect; inconclusive = small, poorly fitted or top-dose-only effect, or another doubt; inactive = no such curve, though single readings can be large; an effect the other way counts as inactive or inconclusive.

Key:
[1] = molecular target: Lysosomal acid glucosylceramidase (Homo sapiens) (UniProt P04062); experiment: Glucocerebrosidase-p2 (AID 348; in the data active = potency below about 10 µM; also: potency is read from the fitted curve at half-maximal effect); details: purified GBA, blue fluorogenic substrate, 40 min
Method in brief: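 Normal human glucocerebrosidase (0.2 nM) with blue fluorogenic substrate (80 uM final) in citrate/phosphate pH 5.9 with 10mM sodium taurocholate, 0.01% tween-20; 40 min RT, NaOH/glycine stop; fluorescence Ex 365/Em 440; AC50 from a titration from 0.6 nM upwards.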

[2] = AP1 Signaling Pathway (AID 357; active = well fitted curve in either direction with a large enough effect, not every such curve was filed as active; also: % is scaled to controls: 0 for no effect and ±100 for the full control effect); details: ME-180 AP-1-bla reporter, EGF-induced, beta-lactamase ratio, 5 h; at 7.69 µM (top of the series) unless noted
Method in brief: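 AP-1-bla ME-180 cells with beta-lactamase reporter under AP-1 response element, stimulated with EC50 EGF; compounds titrated, 5 hours at 37 degrees Celsius. CCF4 read at 460/530 nm ratio; positive and negative modulators judged by AC50.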

[3] = molecular target: Cytochrome P450 1A2 (Homo sapiens) (UniProt P05177); experiment: p450-cyp1a2 (AID 410; calls by dose curve; also: potency is read from the fitted curve at half-maximal effect); details: recombinant CYP1A2, luciferin-ME demethylation, luminescence; series mostly up to 57 µM
Method in brief: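 O-Demethylation of luciferin 6' methyl ether by human CYP1A2 is monitored as luciferase luminescence. Substrate sits at Km (100uM); enzyme is 20nM. Values are scaled to 57 uM furafylline as maximal inhibition.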

[4] = Stat Signaling Pathway (AID 446; active = well fitted curve in either direction with a large enough effect, not every such curve was filed as active;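 also: ME-180 cervical cancer cells given 40 pM IL-6 alongside compound; SIE-controlled beta-lactamase reporter measured as 460/530 nm FRET emission ratio; % is scaled to controls: 0 for no effect and ±100 for the full control effect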); details: ME-180 SIE beta-lactamase reporter, IL-6 stimulated, 5 h; at 7.69 µM (top of the series) unless noted
Method in brief: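 Normalization used AC90 stimulation (300 pM IL-6) and AC90 inhibition (125 nM pan-JAK inhibitor at 40 pM IL-6). The underlying signal is SIE-driven beta-lactamase in ME-180 cells after 5 h IL-6 exposure with compound.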

[5] = molecular target: Glucocorticoid receptor (Homo sapiens) (UniProt P04150); experiment: GR-GFP Redistribution (AID 450;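 active = compounds whose dose series gives a full or clear partial fitted curve of increased nuclear translocation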; also: potency is read from the fitted curve at half-maximal effect); details: U2OS GR-GFP nuclear translocation, laser cytometry, 2 h
[6] = molecular target: Glucocorticoid receptor (Homo sapiens) (UniProt P04150); experiment: GR-EFC Redistribution (AID 451; calls by dose curve; also: potency is read from the fitted curve at half-maximal effect); details: CHO-K1 GR-EFC translocation, beta-gal luminescence, 2 h
Method in brief: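 Translocation of GR-ED fusion to nuclear EA restores b-gal, read by luminescence after 1 h room-temperature detection. Engineered CHO-K1 biosensor cells, 1,000/well, exposed 2 h at 37 C to titrations up to 46 uM final.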

[7] = molecular target: Mitogen-activated protein kinase 10 (Mus musculus) (UniProt Q61831); experiment: JNK3 AlphaScreen Assay (AID 530; active = well fitted curve in either direction with a large enough effect, not every such curve was filed as active;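 also: kinase came from lysate of stimulated human HepG2 cells; signal reports phosphorylation of biotinylated GST-cJun 1-79 at Ser73 with 10 µM ATP; % is scaled to controls: 0 for no effect and ±100 for the full control effect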); details: JNK3 lysate, c-Jun phosphorylation; series mostly up to 57.1 µM
Method in brief: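 qHTS titrations with 15 min compound pre-incubation before adding ATP (10 uM final). Read-out: AlphaScreen of Ser73-phosphorylated biotin-GST-cJun using HepG2 lysate JNK3 activated by IL-1β and TNFα.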

[8] = molecular target: 3',5'-cyclic-AMP phosphodiesterase 4B (Homo sapiens) (UniProt Q07343); experiment: qHTS Assay for Inhibitors of PDE-IV (AID 607; active = well fitted activation curve with a large enough effect in the main read-out, with a control signal flat, not every such curve was filed as active; also: % of control where 0% means no effect); details: HEK293 ACTOne CNG channel cells, membrane potential fluorescence; series mostly up to 22.9 µM
Method in brief: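 HEK293 ACTOne cells with CNG channel (1000/well), endogenous PDE4; membrane potential dye, compounds up to 22.9 uM final. Fluorescence Ex 535/Em 590; RO 20-1724 (100 uM final) as reference.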

[9] = molecular target: Cytochrome P450 2C9 (Homo sapiens) (UniProt P11712); experiment: qHTS Assay for Inhibitors and Substrates of Cytochrome P450 2C9 (AID 883); details: recombinant CYP2C9, luciferin-H luminescence, 60 min; series mostly up to 57.1 µM; also: potency is read from the fitted curve at half-maximal effect; nearly all actives have a fitted effect of over 60% in size
Method in brief: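 Luminescent read-out of deoxyluciferin hydroxylation, normalized to 57uM sulphaphenazole (AC100). Reaction: 10nM enzyme, 100uM Luciferin-H (equal to KM), 25mM KPO4, 10 min compound preincubation, then 60 min with NADPH regeneration, both at 37C.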

[10] = molecular target: Dual specificity protein kinase CLK4 (Homo sapiens) (UniProt Q9HAZ1); experiment: qHTS Assay for Inhibitors of CDC-like Kinase 4 (Kinase-Glo Assay) (AID 1770); details: recombinant Clk4, Kinase-Glo ATP depletion luminescence; series mostly up to 66.7 µM; also: nearly all actives have a fitted effect of over 65% in size; also: potency is read from the fitted curve at half-maximal effect
Method in brief: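 Inhibition was judged from remaining ATP, measured by Ultra-Glo luciferase bioluminescence after Clk4 (25 nM) had acted on RS peptide at 1 uM ATP for 4.5 hours, room temperature.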

[11] = molecular target: Dual specificity protein kinase CLK4 (Homo sapiens) (UniProt Q9HAZ1); experiment: qHTS Assay for Inhibitors of CDC-like Kinase 4 (ADP-Glo Assay) (AID 1771); details: recombinant CLK4, ADP-Glo luminescence; series mostly up to 80 µM; also: nearly all actives have a fitted effect of over 70% in size; also: potency is read from the fitted curve at half-maximal effect
Method in brief: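 Compounds are pin-transferred onto substrate mix (100 uM RS peptide, 1 uM ATP), then 25 nM Clk4 is added. After 1 hr at room temperature, ADP-Glo reagent runs 45 min, detection reagent 30 min, then luminescence is read.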

[12] = molecular target: Dual specificity protein kinase CLK4 (Homo sapiens) (UniProt Q9HAZ1); experiment: qHTS Assay for Inhibitors of CDC-like Kinase 4 (ADP-FP Assay) (AID 1795); details: Transcreener ADP fluorescence polarization; series mostly up to 50 µM; also: nearly all actives have a fitted effect of over 60% in size; also: potency is read from the fitted curve at half-maximal effect
Method in brief: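 Inhibition of ADP formation by 6.25 nM Clk4 is measured using 1 uM ATP and 100 uM RS repeat peptide over one hour. Produced ADP displaces a fluorescent tracer from antibody, lowering polarization.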

[13] = molecular target: Ubiquitin carboxyl-terminal hydrolase 1 (Homo sapiens) (UniProt O94782); experiment: Inhibitors of USP1/UAF1: Pilot qHTS (AID 504865); details: purified USP1/UAF1, Ub-rhodamine cleavage fluorescence; series mostly up to 54.9 µM; also: nearly all actives have a fitted effect of over 35% in size; also: potency is read from the fitted curve at half-maximal effect
Method in brief: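 Kinetic fluorescence assay: 1nM USP1/UAF1, 15 min compound preincubation, then 150nM Ub-Rho; 480/540 nm.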

[14] = Primary qHTS for small molecule stabilizers of the endoplasmic reticulum resident proteome: Secreted ER Calcium Modulated Protein (SERCaMP) assay (AID 1508630); details: SH-SY5Y GLuc-SERCaMP (Gaussia luciferase released on ER calcium loss) secretion, thapsigargin, luminescence; series mostly up to 38.4 µM; also: % is scaled to controls: 0 for no effect and ±100 for the full control effect
Method in brief: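 The SH-SY5Y reporter protocol was run at 3 concentrations up to 38.3 uM (primary) or 11 concentrations (follow-up): 16 h compound, 100 nM thapsigargin for 4 h, then extracellular luciferase luminescence.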

[15] = NFAT Signaling Pathway (AID 444; active = well fitted curve in either direction with a large enough effect, not every such curve was filed as active); details: Jurkat NFAT-bla M1, carbachol, beta-lactamase ratio, 5 h; at 7.69 µM (top of the series) unless noted
Method in brief: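 Read-out: CCF4 FRET ratio (460 nm/530 nm) after 1 h RT dye loading, used for %activity and AC50 from titration series. Cells: Jurkat NFAT-β-lactamase/M1 line, treated with compound plus 1 uM carbachol for 5 h, 37 °C.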

[16] = molecular target: Cytochrome P450 3A4 (Homo sapiens) (UniProt P08684); experiment: qHTS Assay for Activators of Cytochrome P450 3A4 (AID 885); details: recombinant CYP3A4, Luciferin-PPXE luminescence, 60 min; series mostly up to 57.1 µM; also: nearly all actives have a fitted effect of over 65% in size
Method in brief: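 Human CYP3A4 dealkylates Luciferin-PPXE to luciferin, which luciferase detection converts to light. Substrate was at its KM (25uM), buffer 200mM KPO4, reaction 60 min at RT.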

[17] = molecular target: Cytochrome P450 2C19 (Homo sapiens) (UniProt P33261); experiment: qHTS Assay for Inhibitors and Substrates of Cytochrome P450 2C19 (AID 899); details: recombinant CYP2C19, luciferin-H EGE luminescence; series mostly up to 57.1 µM; also: potency is read from the fitted curve at half-maximal effect; nearly all actives have a fitted effect of over 60% in size
Method in brief: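 Luminescence readout of luciferin formed from 10uM Luciferin-H EGE (KM level) by 5 nM CYP2C19 in 50mM KPO4. 60 min NADPH-driven reaction at 37C after 10 min compound preincubation; data scaled to 57uM ketoconazole inhibition.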

[18] = molecular target: Cytochrome P450 3A4 (Homo sapiens) (UniProt P08684); experiment: qHTS Assay for Inhibitors and Substrates of Cytochrome P450 3A4 (AID 884); details: recombinant CYP3A4, Luciferin-PPXE luminescence; series mostly up to 57.1 µM; also: nearly all actives have a fitted effect of over 50% in size; also: potency is read from the fitted curve at half-maximal effect
Method in brief: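 Luminescent readout of luciferin produced by CYP3A4 (20 nM) dealkylation of Luciferin-PPXE, 25 uM (its KM). NADPH-driven reaction ran 60 min at RT after 10 min compound preincubation; data scaled to 57 uM ketoconazole as 100% inhibition.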

[19] = molecular target: Cytochrome P450 2D6 (Homo sapiens) (UniProt P10635); experiment: qHTS Assay for Inhibitors and Substrates of Cytochrome P450 2D6 (AID 891); details: recombinant CYP2D6, luciferin-ME EGE luminescence; series mostly up to 57.1 µM; also: potency is read from the fitted curve at half-maximal effect; nearly all actives have a fitted effect of over 60% in size
Method in brief: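 Luminescent read-out of luciferin formed by 5 nM human CYP2D6 demethylating 30 uM Luciferin-ME EGE (Km level) over 60 min at room temperature after NADPH regeneration addition. Data normalized to full inhibition by 1.43 uM quinidine.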

[20] = qHTS Assay for Identification of Small Molecule Agonists for Hypoxia Response Element Signaling Pathway (AID 914; active = well fitted activation curve with a large enough effect in the signal ratio, with a control signal flat, not every such curve was filed as active; the % refers to the signal ratio; also: potency is read from the fitted curve at half-maximal effect); details: ME-180 (cervical carcinoma) HRE-bla reporter, beta-lactamase ratio, CoCl2, 17 h; activation: stronger effect = higher value
Method in brief: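 Cells were plated overnight, pin-dosed with compound in a titration series, co-stimulated with EC50 CoCl2 and incubated 17 hours at 37 degrees Celsius. CCF4 substrate was then loaded, and AC50 values came from the 460nm/530nm ratio.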

Cytochrome P450 3A4 (Homo sapiens), sequence (P08684 whole entry, looked up): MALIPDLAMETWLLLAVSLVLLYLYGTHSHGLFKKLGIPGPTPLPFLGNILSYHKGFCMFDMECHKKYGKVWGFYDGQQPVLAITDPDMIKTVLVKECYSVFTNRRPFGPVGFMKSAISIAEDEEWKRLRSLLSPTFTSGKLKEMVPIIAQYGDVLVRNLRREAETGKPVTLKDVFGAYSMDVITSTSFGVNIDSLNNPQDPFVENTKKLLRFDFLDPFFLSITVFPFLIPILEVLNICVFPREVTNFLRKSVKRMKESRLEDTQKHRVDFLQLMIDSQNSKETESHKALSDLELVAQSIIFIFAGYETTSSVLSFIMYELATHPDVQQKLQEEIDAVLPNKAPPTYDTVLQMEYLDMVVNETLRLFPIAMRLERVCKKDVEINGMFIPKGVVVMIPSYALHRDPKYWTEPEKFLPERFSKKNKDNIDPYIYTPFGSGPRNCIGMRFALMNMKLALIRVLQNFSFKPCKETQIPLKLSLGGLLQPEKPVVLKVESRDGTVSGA
Glucocorticoid receptor (Homo sapiens), sequence (P04150 whole entry, looked up, the tested form may be a part): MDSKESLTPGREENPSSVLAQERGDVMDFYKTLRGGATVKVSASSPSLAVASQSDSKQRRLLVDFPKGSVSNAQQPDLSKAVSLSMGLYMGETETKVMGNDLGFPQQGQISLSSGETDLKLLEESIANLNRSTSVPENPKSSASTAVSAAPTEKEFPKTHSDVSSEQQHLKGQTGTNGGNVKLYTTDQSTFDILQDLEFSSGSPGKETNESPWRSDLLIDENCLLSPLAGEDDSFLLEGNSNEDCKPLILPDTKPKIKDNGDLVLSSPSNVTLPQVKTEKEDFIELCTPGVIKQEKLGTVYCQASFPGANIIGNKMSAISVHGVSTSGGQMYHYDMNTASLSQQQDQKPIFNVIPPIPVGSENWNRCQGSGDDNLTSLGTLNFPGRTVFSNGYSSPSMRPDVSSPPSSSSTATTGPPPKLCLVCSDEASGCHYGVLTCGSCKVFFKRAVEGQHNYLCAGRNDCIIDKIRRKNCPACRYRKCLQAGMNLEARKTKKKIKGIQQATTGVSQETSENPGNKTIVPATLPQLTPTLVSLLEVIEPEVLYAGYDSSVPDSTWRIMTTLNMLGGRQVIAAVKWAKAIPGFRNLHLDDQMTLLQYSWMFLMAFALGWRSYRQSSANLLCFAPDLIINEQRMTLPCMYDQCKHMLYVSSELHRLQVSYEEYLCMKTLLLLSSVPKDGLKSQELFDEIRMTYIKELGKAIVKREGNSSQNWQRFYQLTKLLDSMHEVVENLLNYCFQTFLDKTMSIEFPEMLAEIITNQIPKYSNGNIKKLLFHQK
Dual specificity protein kinase CLK4 (Homo sapiens), sequence (Q9HAZ1 whole entry, looked up): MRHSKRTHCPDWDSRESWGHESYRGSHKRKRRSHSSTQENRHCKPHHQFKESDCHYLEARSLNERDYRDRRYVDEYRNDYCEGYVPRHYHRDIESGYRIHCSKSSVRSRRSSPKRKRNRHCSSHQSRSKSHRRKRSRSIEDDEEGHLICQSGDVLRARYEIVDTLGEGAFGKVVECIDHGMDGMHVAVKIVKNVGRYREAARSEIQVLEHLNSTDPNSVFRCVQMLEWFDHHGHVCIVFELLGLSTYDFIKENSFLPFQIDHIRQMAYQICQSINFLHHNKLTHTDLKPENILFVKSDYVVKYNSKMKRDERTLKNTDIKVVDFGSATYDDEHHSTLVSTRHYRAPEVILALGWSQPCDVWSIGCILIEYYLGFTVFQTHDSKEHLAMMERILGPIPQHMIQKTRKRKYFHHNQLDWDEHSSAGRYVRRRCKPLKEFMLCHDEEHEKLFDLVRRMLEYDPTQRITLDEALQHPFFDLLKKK
Lysosomal acid glucosylceramidase (Homo sapiens), sequence (P04062 whole entry, looked up): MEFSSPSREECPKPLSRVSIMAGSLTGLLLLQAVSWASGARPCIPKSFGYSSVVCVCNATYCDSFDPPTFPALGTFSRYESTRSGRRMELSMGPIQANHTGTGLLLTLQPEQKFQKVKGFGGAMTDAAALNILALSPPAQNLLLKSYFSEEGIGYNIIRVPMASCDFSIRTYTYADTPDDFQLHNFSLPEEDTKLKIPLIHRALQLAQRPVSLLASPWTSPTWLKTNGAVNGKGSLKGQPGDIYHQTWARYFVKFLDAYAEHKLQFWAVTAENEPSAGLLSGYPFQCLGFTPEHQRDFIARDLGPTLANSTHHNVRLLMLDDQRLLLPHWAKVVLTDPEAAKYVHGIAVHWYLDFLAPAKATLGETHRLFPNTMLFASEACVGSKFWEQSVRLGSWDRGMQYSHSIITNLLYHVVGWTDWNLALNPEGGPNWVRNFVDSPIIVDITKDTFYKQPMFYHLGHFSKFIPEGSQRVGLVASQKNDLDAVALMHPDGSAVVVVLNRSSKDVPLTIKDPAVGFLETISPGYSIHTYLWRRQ
Ubiquitin carboxyl-terminal hydrolase 1 (Homo sapiens), sequence (O94782 whole entry, looked up): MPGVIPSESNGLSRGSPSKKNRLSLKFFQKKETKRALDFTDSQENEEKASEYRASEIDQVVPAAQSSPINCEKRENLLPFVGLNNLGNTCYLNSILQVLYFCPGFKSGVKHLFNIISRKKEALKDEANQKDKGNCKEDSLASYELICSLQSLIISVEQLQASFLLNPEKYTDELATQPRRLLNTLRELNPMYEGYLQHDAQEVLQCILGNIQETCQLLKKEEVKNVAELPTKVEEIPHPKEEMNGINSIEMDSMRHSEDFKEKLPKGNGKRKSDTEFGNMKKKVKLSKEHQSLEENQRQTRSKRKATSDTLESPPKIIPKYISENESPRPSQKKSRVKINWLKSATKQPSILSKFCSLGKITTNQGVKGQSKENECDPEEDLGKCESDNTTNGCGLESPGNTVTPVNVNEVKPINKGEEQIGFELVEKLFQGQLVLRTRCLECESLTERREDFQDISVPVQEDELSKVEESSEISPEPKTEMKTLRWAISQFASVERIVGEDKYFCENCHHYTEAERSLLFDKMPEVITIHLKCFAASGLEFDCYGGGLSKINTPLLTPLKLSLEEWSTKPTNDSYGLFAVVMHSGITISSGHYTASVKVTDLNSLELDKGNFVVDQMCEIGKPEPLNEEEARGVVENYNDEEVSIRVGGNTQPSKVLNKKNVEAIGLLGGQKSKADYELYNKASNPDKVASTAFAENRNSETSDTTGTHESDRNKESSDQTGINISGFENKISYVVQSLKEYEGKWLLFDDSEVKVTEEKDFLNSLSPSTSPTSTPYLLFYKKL
3',5'-cyclic-AMP phosphodiesterase 4B (Homo sapiens), sequence (Q07343 whole entry, looked up): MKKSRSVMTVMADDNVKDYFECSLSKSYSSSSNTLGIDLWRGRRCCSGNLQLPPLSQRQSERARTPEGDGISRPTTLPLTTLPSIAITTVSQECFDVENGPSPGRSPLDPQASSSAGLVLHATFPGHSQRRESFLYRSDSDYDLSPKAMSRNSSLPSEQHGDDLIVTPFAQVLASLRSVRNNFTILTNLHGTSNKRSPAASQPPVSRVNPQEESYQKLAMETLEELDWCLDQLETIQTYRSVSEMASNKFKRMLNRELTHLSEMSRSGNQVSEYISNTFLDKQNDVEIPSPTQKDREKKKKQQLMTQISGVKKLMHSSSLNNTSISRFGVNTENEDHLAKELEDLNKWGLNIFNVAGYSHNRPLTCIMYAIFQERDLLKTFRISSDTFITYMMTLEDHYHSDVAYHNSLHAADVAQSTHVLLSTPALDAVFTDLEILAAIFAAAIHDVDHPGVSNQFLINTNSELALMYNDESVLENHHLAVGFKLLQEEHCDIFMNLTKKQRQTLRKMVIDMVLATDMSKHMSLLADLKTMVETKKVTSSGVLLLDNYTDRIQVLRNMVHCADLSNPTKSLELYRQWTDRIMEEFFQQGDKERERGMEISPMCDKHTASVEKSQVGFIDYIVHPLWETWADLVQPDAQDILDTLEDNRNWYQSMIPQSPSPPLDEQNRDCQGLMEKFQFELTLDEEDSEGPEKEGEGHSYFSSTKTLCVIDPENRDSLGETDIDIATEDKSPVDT
Cytochrome P450 1A2 (Homo sapiens), sequence (P05177 whole entry, looked up): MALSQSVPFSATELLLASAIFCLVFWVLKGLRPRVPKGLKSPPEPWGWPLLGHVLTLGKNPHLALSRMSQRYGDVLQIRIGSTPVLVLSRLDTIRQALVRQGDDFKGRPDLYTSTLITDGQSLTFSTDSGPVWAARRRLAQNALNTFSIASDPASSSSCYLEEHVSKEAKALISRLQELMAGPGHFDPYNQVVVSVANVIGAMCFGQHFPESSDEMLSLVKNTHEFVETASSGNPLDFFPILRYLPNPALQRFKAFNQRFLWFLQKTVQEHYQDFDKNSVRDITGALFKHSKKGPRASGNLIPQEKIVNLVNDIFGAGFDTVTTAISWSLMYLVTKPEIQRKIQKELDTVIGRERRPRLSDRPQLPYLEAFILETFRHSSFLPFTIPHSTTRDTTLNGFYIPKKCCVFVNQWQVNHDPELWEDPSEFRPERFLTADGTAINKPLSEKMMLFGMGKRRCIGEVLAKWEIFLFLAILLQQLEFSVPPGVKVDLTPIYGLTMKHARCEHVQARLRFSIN
Cytochrome P450 2C19 (Homo sapiens), sequence (P33261 whole entry, looked up): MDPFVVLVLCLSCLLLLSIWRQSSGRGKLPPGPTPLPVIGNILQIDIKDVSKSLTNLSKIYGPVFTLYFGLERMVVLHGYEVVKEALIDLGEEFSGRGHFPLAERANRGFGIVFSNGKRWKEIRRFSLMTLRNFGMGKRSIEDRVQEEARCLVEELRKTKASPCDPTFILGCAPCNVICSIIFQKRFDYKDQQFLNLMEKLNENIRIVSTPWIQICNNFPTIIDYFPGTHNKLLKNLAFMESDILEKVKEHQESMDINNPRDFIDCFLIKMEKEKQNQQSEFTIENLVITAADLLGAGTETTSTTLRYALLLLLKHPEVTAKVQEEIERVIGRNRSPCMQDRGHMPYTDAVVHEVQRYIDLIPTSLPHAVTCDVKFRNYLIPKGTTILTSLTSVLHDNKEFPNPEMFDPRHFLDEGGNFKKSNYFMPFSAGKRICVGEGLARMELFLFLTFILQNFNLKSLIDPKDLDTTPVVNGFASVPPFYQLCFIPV

Structure (SMILES) | Potency [1] | activity change, negative = inhibition [2] | Potency [3] | activity, negative = inhibition [4] [%] | Potency [5] [µM] | Potency [6] [µM] | Potency [7] | Potency [8] | Potency [9] | Potency [10] | Potency [11] | Potency [12] | Potency [13] | outcome [14] | activity change, negative = inhibition [15] | Potency [16] | Potency [17] | Potency [18] | Potency [19] | Potency [20]
CNc1ncnc2ccc(-c3cccc(OC)c3)cc12 | > 11.4 µM | -19.8% | 0.501 µM (active) | -20.2 | > 46 | > 46 | inactive | inactive | 0.501 µM (active) | 0.501 µM (active) | 0.501 µM (active) | 0.282 µM (active) | inactive | inactive |  |  |  |  |  | 
Cn1cc(-c2nc3cnc(OCc4ccccc4)nc3n(CCC#N)c2=O)c2ccccc21 | > 11.4 µM | 3.51% |  | 27.1 | > 46 | > 46 | inactive | inactive |  | inactive | inactive | inactive | inactive | inactive | 9.29% |  |  |  |  | 
COc1ncc2nc(-c3ccc(F)cc3)c(=O)n(Cc3cccs3)c2n1 | > 11.4 µM | -5.24% |  | -28.5 | > 9.22 | > 46 | inactive | inactive |  | inactive | inactive | inactive | inactive | inactive | -1.45% |  |  |  |  | 
COc1cccc(Nc2ncc3nc(-c4cccs4)c(=O)n(Cc4cccs4)c3n2)c1 | > 11.4 µM | -19.6% | 2 µM (active) | -4.04 | > 9.22 | > 46 | inactive | inactive |  | inactive | inactive | inactive | 20 µM (active) | inactive |  |  |  |  |  | 
Cc1noc(C)c1-c1ccc2ncnc(NCc3cccs3)c2c1 | > 11.4 µM | 20.1% | 0.398 µM (active) |  | > 46 | > 46 | inactive |  |  | 0.501 µM (active) | 0.447 µM (active) | 0.158 µM (active) |  | inactive |  | inactive | 1.26 µM (active) |  |  | 
O=c1c(-c2ccc(F)cc2)nc2cncnc2n1Cc1ccc(F)cc1 | > 11.4 µM | -9.76% |  | -2.38 | > 9.22 | > 46 | inactive | inactive |  | inactive | inactive | inactive | inactive | inactive | -10% |  |  |  |  | 
CN(C)c1ccc(-c2nc(NCCc3cnc[nH]3)c3ccccc3n2)cc1 | 6.71 µM (active) | 0.922% | 0.631 µM (active) | 15.6 | > 46 | > 46 | inactive | inactive |  | 28.2 µM (active) | 22.4 µM (active) | inactive | inactive | inactive |  | inactive | 1.58 µM (active) | 2.51 µM (active) | 7.94 µM (active) | 
c1cn(-c2cc(-c3ccc4c(c3)OCO4)ncn2)cn1 | > 11.4 µM | 13.6% |  | 6.1 | > 46 | > 46 | inactive | inactive |  | 3.16 µM (active) | 2.82 µM (active) | 2 µM (active) | 17.8 µM (active) | inactive | 13.4% |  |  |  |  | 
CN(C)c1ncc2nc(-c3cccs3)c(=O)n(CCc3ccccc3)c2n1 | > 11.4 µM | 14.4% | 5.01 µM (active) |  | > 9.22 | > 46 |  | inactive |  | inactive | inactive | inactive | inactive | inactive | 9.39% |  |  |  |  | 
CNc1ncnc2ccc(-c3ccc4c(c3)OCO4)cc12 | > 11.4 µM | -8.86% |  | 12.6 | > 46 | > 46 | inactive | inactive |  | 0.891 µM (active) | 0.631 µM (active) | 0.355 µM (active) | inactive | inactive | 15.3% |  |  |  |  | 
CN(C)c1ncc2nc(-c3ccc(Cl)cc3)c(=O)n(Cc3ccc(F)cc3)c2n1 | > 11.4 µM | 115% [activator] (active) | 5.01 µM (active) |  | > 9.22 | > 46 | inactive | inactive |  | inactive | inactive | inactive |  | inactive | 137% [activator] (active) |  |  | inactive |  | 1.26 µM (active)
CCNc1ncc2nc(-c3ccc(F)cc3)c(=O)n(-c3ccc(OC)cc3)c2n1 | > 11.4 µM | -1.24% | 6.31 µM (active) | 20.4 | > 9.22 | > 46 | inactive |  |  | inactive | inactive | inactive | inactive | inactive |  | inactive |  |  |  | 
Cc1noc(C)c1-c1ccc2ncnc(NCCN3CCOCC3)c2c1 | > 11.4 µM | 1.93% | 15.8 µM (active) | -22.6 | > 46 | > 46 | inactive | inactive |  | 8.91 µM (active) | 6.31 µM (active) | 8.91 µM (active) | inactive | inactive |  | inactive |  |  |  | 
